We go through 10 compounds from PubChem BioAssay (EPA / NIEHS).

Structures are written as SMILES. Calls of active or inactive are those of the source. Rule for the calls: active = hit-call score of the fitted dose curve at least 0.9, where 1 is the maximum; inactive = score below 0.9.

Conditions in all cases: mRNA level, 48 h; actives raise or lower the signal
Read-out in assay [1]: Bcl-2 (BID) gene, BID (gene 637)
As to the kind of experiment: LTEA_HepaRG_BID: Life Technologies and Expression Analysis (LTEA) Assay for Bcl-2 (BID) gene using HepaRG (AID 2283476). In short, it runs like this: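 Gene expression by qRT-PCR in HepaRG cells after 48 h exposure, duplicate wells, eight half-log concentrations topping at 100 uM in 0.5% DMSO. Normalized to ACTB, GAPDH, POLR2A; bidirectional fitting relative to DMSO.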

Read-out in the next assay: Caspase-3 (Homo sapiens) (UniProt P42574)
As to the kind of experiment: LTEA_HepaRG_CASP3: Life Technologies and Expression Analysis (LTEA) Assay for cysteine-aspartic acid protease (CASP3) using HepaRG (AID 2283477). The gist of the method: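 In HepaRG liver cells dosed for 48 h at up to 100 uM (eight-point, duplicate), CASP3 expression changes are scored by qRT-PCR. Activity is fitted in both directions with 0.5% DMSO as baseline.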

Read-out in assay [2]: Cytochrome P450 (CYP24A1), CYP24A1 (gene 1591)
Nature of the assay: LTEA_HepaRG_CYP24A1: Life Technologies and Expression Analysis (LTEA) Assay for Cytochrome P450 (CYP24A1) using HepaRG (AID 2283478). In short, it runs like this:
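Human liver HepaRG cultures receive each chemical for 48 h across an eight-point half-log series topping at 100 uM in 0.5% DMSO. Induction or suppression of CYP24A1 mRNA is scored relative to vehicle after housekeeping-gene normalization.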

Read-out in assay [3]: Cytochrome P450 (CYP1A2), CYP1A2 (gene 1544)
As to the kind of experiment: LTEA_HepaRG_CYP1A2: Life Technologies and Expression Analysis (LTEA) Assay for Cytochrome P450 (CYP1A2) using HepaRG (AID 2283479).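 For AC50: TaqMan qRT-PCR transcript level normalized to ACTB GAPDH and POLR2A.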 The gist of the method:
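Assesses CYP1A2 mRNA in human HepaRG liver cells after 48 h chemical exposure at up to 100 uM. Values come from qRT-PCR with bidirectional curve fitting relative to DMSO.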

Read-out in assay [4]: cysteine-aspartic acid protease (CASP8), CASP8 (gene 841)
Nature of the assay: LTEA_HepaRG_CASP8: Life Technologies and Expression Analysis (LTEA) Assay for cysteine-aspartic acid protease (CASP8) using HepaRG (AID 2283480). In short, it runs like this: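 Differentiated HepaRG cells in serum-free induction medium, 48 h exposure, eight-point half-log series from 100 uM in 0.5% DMSO, duplicates. CASP8 mRNA by qRT-PCR, normalized to ACTB, GAPDH, POLR2A; bidirectional fit versus DMSO.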

Read-out in assay [5]: Cytochrome P450 (CYP2B6), CYP2B6 (gene 1555)
Nature of the assay: LTEA_HepaRG_CYP2B6: Life Technologies and Expression Analysis (LTEA) Assay for Cytochrome P450 (CYP2B6) using HepaRG (AID 2283481). The gist of the method: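 Using 48 h treatment of HepaRG cells in serum-free induction medium, concentrations spanned half-log steps from 100 uM in 0.5% DMSO vehicle. CYP2B6 mRNA induction or loss is scored by qRT-PCR against DMSO.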

Read-out in assay [6]: Cytochrome P450 2C19 (Homo sapiens) (UniProt P33261)
Nature of the assay: LTEA_HepaRG_CYP2C19: Life Technologies and Expression Analysis (LTEA) Assay for CYP2C19 using HepaRG (AID 2283482). The gist of the method: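 Human HepaRG liver cells received test chemicals for 48 h (highest 100 uM, half-log dilutions in 0.5% DMSO). CYP2C19 mRNA induction or loss is read by multiplexed qRT-PCR and fitted in both directions versus vehicle.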

Read-out in the next assay: CYP2C8 (gene 1558)
Nature of the assay: LTEA_HepaRG_CYP2C8: Life Technologies and Expression Analysis (LTEA) Assay for CYP2C8 using HepaRG (AID 2283483). In short, it runs like this: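 Differentiated HepaRG cells in serum-free induction medium exposed 48 h in duplicate to 8 half-log concentrations from 100 uM in 0.5% DMSO. CYP2C8 mRNA by qRT-PCR normalized to ACTB, GAPDH, POLR2A; bidirectional fit versus DMSO.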

Read-out in another assay: CYP2C9 (gene 1559)
Nature of the assay: LTEA_HepaRG_CYP2C9: Life Technologies and Expression Analysis (LTEA) Assay for CYP2C9 using HepaRG (AID 2283484). The gist of the method:
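Differentiated human HepaRG cells in serum-free induction medium were exposed 48 h to chemicals in 8-point half-log series from 100 uM (0.5% DMSO), in duplicate. CYP2C9 mRNA was measured by qRT-PCR, normalized to ACTB/GAPDH/POLR2A, with bidirectional fitting versus DMSO.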

Read-out in another assay: CYP2E1 (gene 1571)
As to the kind of experiment: LTEA_HepaRG_CYP2E1: Life Technologies and Expression Analysis (LTEA) Assay for CYP2E1 using HepaRG (AID 2283485). The gist of the method:
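HepaRG cells, plated 48 h, then exposed 48 h in serum-free induction medium to eight half-log concentrations from 100 uM in 0.5% DMSO, duplicate. CYP2E1 mRNA by qRT-PCR, normalized to ACTB/GAPDH/POLR2A; bidirectional fit versus DMSO.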

Cytochrome P450 2C19 (Homo sapiens), sequence (P33261 whole entry, looked up): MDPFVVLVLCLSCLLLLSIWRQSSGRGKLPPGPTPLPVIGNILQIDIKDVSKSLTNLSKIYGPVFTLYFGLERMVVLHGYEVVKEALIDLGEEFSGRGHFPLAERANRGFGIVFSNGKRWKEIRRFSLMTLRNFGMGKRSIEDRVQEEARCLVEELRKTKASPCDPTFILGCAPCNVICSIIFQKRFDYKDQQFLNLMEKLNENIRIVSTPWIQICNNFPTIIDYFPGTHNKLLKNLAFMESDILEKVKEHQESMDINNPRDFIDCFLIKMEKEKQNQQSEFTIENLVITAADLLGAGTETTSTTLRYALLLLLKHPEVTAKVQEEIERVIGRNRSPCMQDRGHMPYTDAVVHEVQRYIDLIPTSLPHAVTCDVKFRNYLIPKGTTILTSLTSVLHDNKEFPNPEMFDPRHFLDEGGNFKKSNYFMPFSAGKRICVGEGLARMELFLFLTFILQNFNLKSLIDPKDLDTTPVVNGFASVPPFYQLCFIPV
Caspase-3 (Homo sapiens), sequence (P42574 whole entry, looked up): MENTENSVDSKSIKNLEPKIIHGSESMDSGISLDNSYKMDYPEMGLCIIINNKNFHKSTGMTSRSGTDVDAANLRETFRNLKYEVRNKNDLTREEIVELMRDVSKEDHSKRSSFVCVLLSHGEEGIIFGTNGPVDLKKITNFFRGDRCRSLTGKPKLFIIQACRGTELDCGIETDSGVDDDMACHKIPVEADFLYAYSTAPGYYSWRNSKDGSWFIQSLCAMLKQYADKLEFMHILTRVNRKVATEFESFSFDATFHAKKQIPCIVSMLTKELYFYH

As to `CCCCCC(=O)O`, the call (in assay [1]; with Caspase-3 (Homo sapiens); in assay [2]; in [4]; in assay [5]; in assay [6]) was inactive. In addition, the call in the assay with CYP2C8 (gene 1558), in the assay with CYP2C9 (gene 1559) and with CYP2E1 (gene 1571) was inactive. Moreover, the AC50 – broadly, the concentration giving half of the maximal activity seen – in assay [3] was 63.7 µM (active).
As for `CC(=O)C(C)=CC1C(C)=CCCC1(C)C` (stereo not given), the result (in [1]; with Caspase-3 (Homo sapiens); in [2]; in [3]; in [4]; in [5]) was inactive. Besides, the compound was classed as inactive (in [6]; with CYP2C8 (gene 1558); with CYP2C9 (gene 1559); with CYP2E1 (gene 1571)).
In the case of `OC[C@@H](O)[C@@H](O)[C@H](O)[C@H](O)CO`, the result (in [1]; with Caspase-3 (Homo sapiens); in assay [2]; in assay [3]; in assay [4]; in [5]) was inactive. The compound was classed as inactive (in assay [6]; in the assay with CYP2C8 (gene 1558); with CYP2C9 (gene 1559); with CYP2E1 (gene 1571)).
With `CCCCN(CCCC)CCCC`, the result (in assay [1]; with Caspase-3 (Homo sapiens); in assay [2]; in assay [3]; in assay [4]; in [5]) was inactive. For the same compound, the compound was classed as inactive (in [6]; with CYP2C8 (gene 1558); with CYP2C9 (gene 1559); in the assay with CYP2E1 (gene 1571)).
On to `CCc1c(C(=O)NN2CCCCC2)nn(-c2ccc(Cl)cc2Cl)c1-c1ccc(Br)cc1`, for which the compound was called inactive in [1], in assay [2] and in assay [4]. The AC50 with Caspase-3 (Homo sapiens) was 50 µM (active); in [3] it was 91.8 µM (active); in [5], 30 µM (active); in [6], 34.6 µM (active); with CYP2C8 (gene 1558), 23.6 µM (active); with CYP2C9 (gene 1559) it was 30.4 µM (active). The AC50 in the assay with CYP2E1 (gene 1571) was 22.4 µM (active).
As for `C[Si]1(C)O[Si](C)(C)O[Si](C)(C)O[Si](C)(C)O1`, the result (in assay [1]; in the assay with Caspase-3 (Homo sapiens); in assay [2]; in [3]; in assay [4]; in [5]) was inactive. The outcome (in [6]; with CYP2C8 (gene 1558); with CYP2C9 (gene 1559); in the assay with CYP2E1 (gene 1571)) was inactive.
With `CCCCCCC(=O)OCC`, the call (in [1]; with Caspase-3 (Homo sapiens); in assay [2]; in assay [4]; with CYP2C8 (gene 1558); with CYP2C9 (gene 1559)) was inactive. In the assay with CYP2E1 (gene 1571), the outcome was inactive. The AC50 is 23 µM (active) in assay [3], 6.44 µM (active) in assay [5] and 8.96 µM (active) in assay [6].
Turning to `CCNc1cccc(C)c1`, the call (in assay [1]; in the assay with Caspase-3 (Homo sapiens); in [2]; in assay [3]; in [4]; in assay [5]) was inactive. In addition, the compound was classed as inactive (in assay [6]; in the assay with CYP2C8 (gene 1558); with CYP2C9 (gene 1559); with CYP2E1 (gene 1571)).
As for `CCCCC(CC)COC(=O)CC(C(=O)OCC(CC)CCCC)S(=O)(=O)O` (stereo not given), the AC50 in assay [1] was 50 µM (active); with Caspase-3 (Homo sapiens), 81 µM (active); in [3], 15.8 µM (active); in assay [4] it was 81.6 µM (active); in assay [5] it was 15.8 µM (active); in assay [6], 89.9 µM (active). The AC50 was 15.8 µM (active) with CYP2C8 (gene 1558), 88.1 µM (active) in the assay with CYP2C9 (gene 1559) and 76.5 µM (active) with CYP2E1 (gene 1571). In [2], the result was inactive.
`Oc1ccc2c(c1)OC[C@@H](N1CCC(O)(c3ccc(F)cc3)CC1)[C@H]2O`: the compound was called inactive (in [1]; with Caspase-3 (Homo sapiens); in assay [2]; in assay [3]; in assay [4]; in [5]). In addition, the outcome (in assay [6]; with CYP2C8 (gene 1558); with CYP2C9 (gene 1559); in the assay with CYP2E1 (gene 1571)) was inactive.
